# Hits are enriched below; roughly 3.3% of the tested compounds scored in any of these assays.
# SARS PLpro yeast: SARS-CoV PLP inhibition in yeast. S. cerevisiae expressing SARS-CoV PLpro, growth rescue. Potency, µM (titrated, usually from 32.9 µM), inactives show at the highest dose activity, positive = growth rescue, actives largely listed as activators. AID 485353. actives 0.19% (n = 330,000); calls by dose curve; also: 0% is about no effect; nearly all actives have a fitted effect of over 55% in size
# Tb PYK inh: inhibitors of Trypanosoma brucei pyruvate kinase | Q57TT1 | TbPYK enzyme, Kinase-Glo Plus ATP luminescence, 45 min | Potency, µM (doses to about 76.8 µM), inactives show top-dose activity, negative = inhibition, most hits filed as inhibitors | actives 0.12% (n = 410,000) | AID 624173; also: % is scaled to controls: 0 for no effect and ±100 for the full control effect; nearly all actives have a fitted effect of over 50% in size
#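 Glycolytic pyruvate kinase of T. brucei was incubated with substrate, test compound and 130 uM ADP for 45 minutes at room temperature. Luminescent Kinase-Glo Plus signal was measured after 10 minutes.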
# Sm TGR inh: S. mansoni TGR enzyme inhibition. Q962Y6. purified TGR, DTNB reduction, TNB absorbance 405 nm. Potency, µM (top dose mostly 114 µM), without a hit: at the top dose activity change, negative = inhibition, hits mostly inhibitors. actives 3% (n = 360,000). AID 485364; also: % is scaled to controls: 0 for no effect and ±100 for the full control effect; nearly all actives have a fitted effect of over 60% in size
#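 Kinetic colorimetric format: TGR-catalysed, NADPH-driven DTNB reduction monitored via TNB absorbance. Enzyme dispensed at 20 nM; compound exposure 15 min at room temperature before reaction start.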
# AmpC no deterg: AmpC beta-lactamase inhibition without detergent | Potency, µM (highest dose often 57.1 µM), inactives show at the highest dose activity change, negative = inhibition, most hits filed as inhibitors | AID 485341 | actives 0.52% (n = 330,000) | P00811 | AmpC nitrocefin hydrolysis, absorbance 480 nm, 0.0001% Triton;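 also: plate controls were no compound for no effect and no enzyme for full effect; nearly all actives have a fitted effect of over 20% in size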
# Target sequence (P00811 whole entry, looked up): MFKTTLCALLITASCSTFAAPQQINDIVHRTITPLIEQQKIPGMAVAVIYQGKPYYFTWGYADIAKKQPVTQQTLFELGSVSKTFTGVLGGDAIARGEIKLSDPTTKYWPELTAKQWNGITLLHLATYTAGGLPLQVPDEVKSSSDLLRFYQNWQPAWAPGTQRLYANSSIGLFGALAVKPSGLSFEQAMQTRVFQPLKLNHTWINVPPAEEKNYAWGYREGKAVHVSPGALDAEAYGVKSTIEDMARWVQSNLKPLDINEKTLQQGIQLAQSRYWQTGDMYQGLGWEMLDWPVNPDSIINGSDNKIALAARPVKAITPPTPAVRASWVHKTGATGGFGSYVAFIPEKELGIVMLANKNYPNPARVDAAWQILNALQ
#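 AmpC (5.3 nM in the dispensed reagent) in 20 mM phosphate pH 7.0 with 0.01% (detergent screen) or 0.0001% Triton X-100 was preincubated with compounds for 15 min at room temperature. Nitrocefin was then added from an 800 uM solution, and hydrolysis was followed at 480 nm.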
# RE007 growth inh: less growth of the S. pombe RE007 Vpr strain; S. pombe RE007 Vpr strain, BacTiter-Glo ATP luminescence, 24 h; actives 0.21% (n = 360,000); Potency, µM (top dose mostly 92.2 µM), inactives show at the highest dose activity change, negative = less growth, hits mostly inhibitors; AID 651644; active = well fitted falling curve with a large enough effect; inconclusive = small, poorly fitted or top-dose-only effect; inactive = no such curve, though single readings can be large or run the other way; also: % is scaled to controls: 0 for no effect and ±100 for the full control effect; nearly all actives have a fitted effect of over 50% in size
#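 Fission yeast RE007 carrying one integrated HIV-1 vpr copy, seeded at OD 0.01 in PMG+AL medium with 23 nL pinned compound. Grown 24 h at 30 degrees; viability read by BacTiter-Glo luminescence after 5 min.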
# AmpC detergent: inhibitors of E. coli AmpC beta-lactamase with detergent | P00811 | actives 0.041% (n = 370,000) | Potency, µM (highest dose often 114 µM), for inactives: at the highest dose activity change, negative = inhibition, usual class: inhibitors | AmpC hydrolysis of nitrocefin, absorbance 480 nm, 0.01% Triton;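 also: 0% = no-compound wells and -100% = no-enzyme wells; nearly all actives have a fitted effect of over 25% in size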
#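 AmpC (5.3 nM in the dispensed reagent) in 20 mM phosphate pH 7.0 with 0.01% (detergent screen) or 0.0001% Triton X-100 was preincubated with compounds for 15 min at room temperature. Nitrocefin was then added from an 800 uM solution, and hydrolysis was followed at 480 nm.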
# An asterisk follows results filed as active; ? = inconclusive; . = no result shown. Unless noted, calls follow the shape of the dose curve; as a rule, active = well fitted curve in the direction sought with a large enough effect; inconclusive = small, poorly fitted or top-dose-only effect, or another doubt; inactive = no such curve, though single readings can be large; an effect the other way counts as inactive or inconclusive. Potency is read from the fitted curve at half-maximal effect.
SMILES,SARS PLpro yeast,Tb PYK inh,Sm TGR inh,AmpC no deterg,RE007 growth inh,AmpC detergent
O=C(c1ccc(CS(=O)(=O)c2ccc(Br)cc2)o1)N1CCN(c2ccc(F)cc2)CC1,-5.7%,4.0%,0.1%,53.1%,-6.9%,5.0%
COc1ccc(S(=O)(=O)N2CCCC(C(=O)NCc3ccc(F)cc3)C2)cc1 (stereo not given),-22.5%,8.3%,3.8%,-9.6%,-11.5%,-1.1%
Oc1c(C(Nc2ccccn2)c2ccccc2F)ccc2cccnc12 (stereo not given),.,51.9%,2µM*,.,.,0.5%
COC(=O)c1cccc(Nc2c(-c3cc(Br)ccc3O)nc3nc[nH]n23)c1,.,-4.2%,-28.4%,.,.,3.2%
O=C(C#Cc1ccccc1)c1ccco1,-66.5%,4.3%,0.891µM*,-35.4%,8.91µM*,?
Cc1ccc(NC(=O)CSc2ccccc2)cc1S(=O)(=O)N1CCOCC1,4.9%,1.1%,-7.8%,-24.5%,-13.5%,?
O=C(O)c1cc[c]([Hg][Cl])cc1,-0.5%,17.8µM*,?,-3.0%,?,?
S=C(NCCc1ccncc1)Nc1cccc2ccccc12,-2.5%,-3.8%,14.1µM*,-8.2%,-2.5%,-1.9%
Cc1ccc(-c2csc(NC(=O)c3ccc(-c4ccccc4)cc3)n2)o1,-29.3%,-20.2%,10µM*,-21.0%,-4.1%,-13.0%
N#C/C(=C/c1ccc(N2CCCCCC2)o1)c1cccc(F)c1,-21.2%,?,?,-44.5%,?,-5.2%
Cc1ccnc(NC(c2ccccc2F)c2ccc3cccnc3c2O)c1 (stereo not given),.,17.5%,2.24µM*,.,.,21.4%
NS(=O)(=O)c1ccc(CCNc2ncnc3c2c(-c2ccccc2)cn3-c2ccc(F)cc2)cc1,-4.0%,-8.5%,-1.5%,4.47µM*,1.7%,1.3%
c1ccc(CCN=C2CCCc3c2[nH]c2ccccc32)cc1,-0.6%,0.8%,56.2µM*,-24.7%,-7.2%,-1.1%
CCOC(=O)c1c(/N=C/c2ccccc2O)sc2c1CCC2,-9.2%,-7.6%,-18.9%,-13.8%,-7.6%,-3.7%
CCOc1cc(CNC(=O)c2ccc3c(c2)N(C)C(=O)C2CCCCN32)cc(OCC)c1OCC (stereo not given),.,0.1%,4.8%,.,.,21.8%
CCOC(=O)C(C)Oc1cccc2c(=O)n(CC(=O)Nc3cccc(OC)c3)ccc12 (stereo not given),4.1%,-1.0%,0.0%,7.08µM*,-2.6%,?
O=C1NC(=O)N(c2ccccc2)C(=O)/C1=C\c1ccccc1[N+](=O)[O-],2.5%,?,3.55µM*,-8.3%,-5.3%,-0.5%
COc1ccc(C(=O)NN2C(=O)C3C4C=CC(O4)C3C2=O)cc1 (stereo not given),-2.0%,-10.0%,17.8µM*,-19.4%,1.8%,2.5%
Cn1c(=O)c(C(=O)CCl)c(N)n(CC2CC2)c1=O,-2.4%,-2.5%,14.1µM*,0.3%,10.7%,?
CC(=O)Nc1cccc(NC(=O)CSc2ccc(-c3ccco3)nn2)c1,2.3%,?,14.1µM*,-18.0%,-11.4%,0.6%
CCOC(=O)C1=C(CN2CCN(c3ccccc3)CC2)NC(=O)NC1c1ccc(C)cc1 (stereo not given),.,4.3%,?,.,.,-2.4%
CC(C)(C)c1cnnn1-c1ccc(C(=O)CCl)cc1,7.4%,-3.5%,8.91µM*,-7.4%,3.1%,?
CCOC(=O)NC1(C(F)(F)F)NC(=O)N(c2ccc(C)c(C)c2)C1=O (stereo not given),.,3.6%,-1.6%,.,.,?
CCSC1(SCC)N=C(N)C2(C#N)C(c3ccc(OC)c(OC)c3OC)C12C#N (stereo not given),0.5%,-10.7%,14.1µM*,-0.5%,5.62µM*,-8.1%
COc1cc(CNc2ccc3[nH]c(=O)[nH]c3c2)ccc1OCC(=O)NC(C)(C)C,-9.2%,-20.2%,3.1%,-38.4%,17.8%,?
